# Laboratory results reported in PubChem BioAssay AID1347383 (Zoeller Lab, School of Medicine, Boston University, 2020).
# Active and inactive are the calls of the source.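 Rule for the calls: active = cell survival after UV exposure 2 SD above solvent-only control wells at 10 µM, confirmed on one or two repeats; inactive = the rest.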
# Experiment: protection of CHO cells from pyrene-fatty acid UV killing, primary screen, phospholipid biosynthesis inhibitor project, ZR-82 cells, Analyticon library, screen 2 (AID 1347383);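 note: survival reflects blocked phospholipid synthesis cutting uptake of the phototoxic fatty acid; compound and fatty acid exposure 3 h then viability read next day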
# Details: ZR-82 CHO cells, CellTiter Blue, at 10 µM, peroxisome-deficient CHO-K1 variant, with DGAT-1, DGAT-2 and ACAT inhibitors
row,SMILES,outcome
1,CCCC(O)C1OCC2=C1C(O)C1OC1C2O (centres undefined),inactive
2,COc1ccc(C(O)C(C)O)cc1 (centres undefined),inactive
3,COc1cc2c(c3c1C(=O)C[C@@H](C)O3)CCO2,inactive
4,CC(=O)OC(C)C(C)(O)C(=O)O[C@@H]1CC[C@]2(C)CC(=O)C(=C(C)C)C[C@H]2[C@]1(C)OC(C)=O (some centres undefined),inactive
5,C=C1C(=O)O[C@@H]2/C=C(\C)CC/C=C(\C(=O)O)C[C@@H](OC(=O)/C(C)=C/C)C12 (some centres undefined),inactive
6,CCCCCCCCCCCCC(O)/C=C/CCC(=O)O (centres undefined),inactive
7,CC(=O)NC(Cc1c[nH]c2ccccc12)C(=O)O (centres undefined),inactive
8,CC(=O)OC1C(O)C2C(C)C3=CC(=O)OC3(O)CC2C2(C)CCCC(C)(CO)C12 (centres undefined),inactive
9,COC(=O)/C=C/c1ncn(C)c1CC=C(C)C,inactive
10,C=C(C)C(O)Cc1c(O)cc(CCc2ccccc2)c(CC=C(C)C)c1O (centres undefined),inactive
11,O=c1c(-c2ccc(O)cc2O)coc2cc(O)cc(O)c12,inactive
12,C#CC(O)COc1ccc(C(=O)O)cc1 (centres undefined),inactive
13,CC(CO)C1CCC2(C)CC3C(CO)CC(O)C3C(C)(O)CC=C12 (centres undefined),inactive
14,C=C(C(=O)O)C1CC(OC(=O)CC(C)CC)C2(C)CCCC(=C)C2C1 (centres undefined),inactive
15,O=C(O)/C=C/c1ccc(O[C@@H]2O[C@H](CO)[C@@H](O)[C@H](O)[C@H]2O)cc1,inactive
16,CCCC/C=C\CCCCCCCc1cc(=O)c2ccccc2n1C,inactive
17,CCC(C)CC(=O)OC1C(=O)C(CO)C(OC)C(OC(C)=O)C1C(C)C (centres undefined),inactive
18,O=C1CC(c2ccc(O)cc2O)Oc2cc(O)cc(O)c21 (centres undefined),inactive
19,C=C(C)[C@H]1CC[C@]2(C(=O)O)CC[C@]3(C)C(CCC4[C@@]5(C)CCC(=O)C(C)(C)C5CC[C@]43C)C12 (some centres undefined),inactive
